Assay [1] is described as follows: NCI Yeast Anticancer Drug Screen. Data for the rad50 strain (AID 155).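 Also: 0% = growth of vehicle-only cultures of the same strain.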 The conditions noted are these: S. cerevisiae rad50 strain growth inhibition; at 50.0 µM; stronger effect = higher value. In a few lines:
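Inhibition values express reduced yeast growth in compound-treated cultures relative to vehicle-treated controls.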

Assay [2] can be described thus: NCI Yeast Anticancer Drug Screen. Data for the mec2-1 strain (AID 157). The note with it: S. cerevisiae mec2-1 strain, at 50.0 µM, stronger effect = higher value. In a few lines:
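Growth inhibition is read against vehicle-treated controls after compound exposure of the mec2-1 yeast strain, which is defective in DNA damage repair or cell cycle control.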

Assay [3] in a line: NCI Yeast Anticancer Drug Screen. Data for the sgs1 mgt1 strain (AID 161).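 Also: 0% = growth of cultures given vehicle only.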 The note with it: S. cerevisiae sgs1 mgt1 strain, at 50.0 µM, stronger effect = higher value. In a few lines:
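Compounds are added to genetically altered yeast, and growth is compared with cultures given vehicle alone to give percent inhibition.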

The nature of assay [4]: NCI Yeast Anticancer Drug Screen. Data for the cln2 rad14 strain (AID 165).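 Also: 0% = growth equal to vehicle treated cultures.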 The note with it: S. cerevisiae cln2 rad14 strain, at 50.0 µM, stronger effect = higher value. In a few lines:
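Growth inhibition, relative to vehicle-treated controls, is the read-out. The test organism is a yeast strain with defined genetic alterations, cln2 rad14.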

The nature of assay [5]: NCI Yeast Anticancer Drug Screen. Data for the bub3 strain (AID 167). The note with it: S. cerevisiae bub3 mutant strain, at 50.0 µM, stronger effect = higher value. In a few lines:
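Steps: expose the mutant yeast strain to compound; grow alongside vehicle-treated cultures; measure growth; express inhibition against the vehicle cultures.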

The nature of assay [6]: NCI Yeast Anticancer Drug Screen. Data for the mlh1 rad18 strain (AID 175). The conditions noted are these: S. cerevisiae mlh1 rad18 strain growth inhibition; at 50.0 µM; stronger effect = higher value. In a few lines:
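Cells of a genetically altered yeast strain, deficient in DNA damage repair, were treated with compound. Their growth was then compared with that of vehicle-treated cultures to give inhibition.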

Each structure is given as a SMILES string. Compounds without any hit were thinned out: in the full panel of roughly 79,000, 15% have a hit. Values without a mark were called inactive. Active and inactive are the calls of the source. Rule as the data show it: active = growth inhibition above about 70%; inactive = the rest.

In the case of `CCN(CC)c1ccc(N=C2C=C(C(=O)Nc3ccccc3)C(=O)c3ccccc32)cc1`, the growth inhibition in assay [1] is -10.9%; in assay [2], -40.3%; in assay [3] it was -14.4%; in assay [4], 6.25%; in assay [5], -3.9%; in assay [6] it was -21.4%.
On to `CSc1nc2ncnc(N(C)C)c2[nH]1`, for which the growth inhibition in assay [1] is 1.1%; in assay [2], -11.8%; in assay [3] it was -8.5%; in assay [4], 2.45%; in assay [5], -7.4%; in assay [6], -16.5%.
On to `CC1(C)C(=O)OC(n2ccc(=O)[nH]c2=O)C1=O` (centres undefined), for which the growth inhibition was 7.15% in assay [1]; -11.2% in assay [2]; -7.75% in assay [3]; -43.9% in assay [4]; -10.8% in assay [5]; 12.7% in assay [6].
As to `C=CC[n+]1cccc(Oc2ccc([N+](=O)[O-])cc2[N+](=O)[O-])c1`, the growth inhibition in assay [1] is 73.7% (active); in assay [2], 12.4%; in assay [3], 63.5%; in assay [4], 31.3%; in assay [5], 18.1%; in assay [6] it was 54.7%.
On to `COC(=O)c1ccccc1CC1Cc2cc3c(cc2C1)CCC3`, for which the growth inhibition in assay [1] is 20.5%; in assay [2], 7.1%; in assay [3], -0.7%; in assay [4] it was 12.9%; in assay [5] it was 4.3%; in assay [6], 5.45%.
Take `CC1=CC(=O)C(C(C)C)=CC1=Nc1ccc(N(C)C)cc1`: the growth inhibition in assay [1] was -24.9%; in assay [2], -26.3%; in assay [3], -12.4%; in assay [4], -33%; in assay [5], 42.4%; in assay [6], -12.3%.
Regarding `COc1ccccc1C(c1ccccc1OC)c1ccccc1C(=O)O`, the growth inhibition was 14.5% in assay [1]; -3.35% in assay [2]; 5.75% in assay [3]; 15% in assay [4]; 6.05% in assay [5]; 26.9% in assay [6].
For `CN1Cc2ccccc2-c2ccccc2C1`, the growth inhibition in assay [1] was 4.35%; in assay [2] it was 1.8%; in assay [3], -5.95%; in assay [4], -32.8%; in assay [5] it was 4.7%; in assay [6], -2%.
With `O=C(Sc1ccccc1)C1OC1c1ccccc1` (centres undefined), the growth inhibition was 70.2% (active) in assay [1]; 28.6% in assay [2]; 22.6% in assay [3]; 60.8% in assay [4]; 63.1% in assay [5]; 80.5% (active) in assay [6].
Take `CCOC(=O)C(N)C(O)c1ccncc1` (centres undefined): the growth inhibition in assay [1] is -8%; in assay [2], -2.45%; in assay [3], -4.25%; in assay [4], -19.8%; in assay [5], 1.5%; in assay [6], 2.2%.
Take `CCC1(C)N=C(N)Nc2nc3cc(C)c(C)cc3n21` (centres undefined): the growth inhibition was 15.2% in assay [1]; 17.7% in assay [2]; 25.1% in assay [3]; 7.05% in assay [4]; 19.9% in assay [5]; 21.4% in assay [6].
For the compound `CN(/N=C/c1ccc(Cl)c(Cl)c1)C1=NCCCCN1`, the growth inhibition was 1.45% in assay [1]; -13.8% in assay [2]; 2.15% in assay [3]; -6.95% in assay [4]; -15.8% in assay [5]; -2.8% in assay [6].
`CC(C)OC(=O)Oc1ccc(Cl)cc1Cl`: the growth inhibition is 6.2% in assay [1]; -19.1% in assay [2]; 10.1% in assay [3]; -47.2% in assay [4]; -9.95% in assay [5]; 3.45% in assay [6].
For the compound `CN(C)CCCNc1ccc2nnn3c4ccc([N+](=O)[O-])cc4c(=O)c1c23`, the growth inhibition in assay [1] is 68.8%; in assay [2] it was 35%; in assay [3] it was 45.8%; in assay [4] it was 55.1%; in assay [5], 65.7%; in assay [6], 80% (active).
As for `Cc1ccc(S(=O)(=O)OCC2OC(CCCO)C/C([Si](C)(C)C)=C\CC2Cl)cc1` (centres undefined), the growth inhibition in assay [1] is 48.8%; in assay [2] it was 19.9%; in assay [3], 38.2%; in assay [4] it was 31.6%; in assay [5] it was 34.5%; in assay [6], 19.4%.
`CCCCCC1CCN(C(=O)c2ccc(N)cc2)CC1`: the growth inhibition in assay [1] is 90% (active); in assay [2] it was 52.8%; in assay [3], 44.8%; in assay [4], 49%; in assay [5], 94.4% (active); in assay [6], 42.7%.
As to `O=c1[nH][nH]c(=O)c(Cl)c1Cl`, the growth inhibition in assay [1] is 1.55%; in assay [2], 1.6%; in assay [3] it was -17.5%; in assay [4], 0.25%; in assay [5], -0.85%; in assay [6], 13.3%.
For `CSc1nc2c(nc(N)n2C2OC(CO)C(O)C(O)C2O)c(=O)[nH]1` (centres undefined), the growth inhibition was -13.7% in assay [1]; 8.45% in assay [2]; -1.85% in assay [3]; -1.2% in assay [4]; -6.2% in assay [5]; -8.9% in assay [6].
Regarding `CCN(CC)CCC(CN(C)C)C(C)O` (centres undefined), the growth inhibition in assay [1] was -4.05%; in assay [2], 4.05%; in assay [3], 13.1%; in assay [4], -17.4%; in assay [5], -1.4%; in assay [6], 8.75%.

The values are drawn from PubChem BioAssay (NCI).
